In assay [1] the target is Androgen receptor (Homo sapiens) (UniProt P10275). The assay is described as follows: qHTS assay to identify small molecule antagonists of the androgen receptor (AR) signaling pathway using the MDA cell line in the presence of 0.5 nM R1881 (AID 1259243). Note: nearly all actives have a fitted effect of over 50% in size. Note: potency is the fitted concentration of half-maximal effect. Summed up: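 Reporter cells cultured without CO2 receive test chemicals, then 0.5 nM R1881 final; after 16 hr at 37C, ONE-Glo is added and light output recorded.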
Chain of Androgen receptor (Homo sapiens) (P10275 whole entry, looked up): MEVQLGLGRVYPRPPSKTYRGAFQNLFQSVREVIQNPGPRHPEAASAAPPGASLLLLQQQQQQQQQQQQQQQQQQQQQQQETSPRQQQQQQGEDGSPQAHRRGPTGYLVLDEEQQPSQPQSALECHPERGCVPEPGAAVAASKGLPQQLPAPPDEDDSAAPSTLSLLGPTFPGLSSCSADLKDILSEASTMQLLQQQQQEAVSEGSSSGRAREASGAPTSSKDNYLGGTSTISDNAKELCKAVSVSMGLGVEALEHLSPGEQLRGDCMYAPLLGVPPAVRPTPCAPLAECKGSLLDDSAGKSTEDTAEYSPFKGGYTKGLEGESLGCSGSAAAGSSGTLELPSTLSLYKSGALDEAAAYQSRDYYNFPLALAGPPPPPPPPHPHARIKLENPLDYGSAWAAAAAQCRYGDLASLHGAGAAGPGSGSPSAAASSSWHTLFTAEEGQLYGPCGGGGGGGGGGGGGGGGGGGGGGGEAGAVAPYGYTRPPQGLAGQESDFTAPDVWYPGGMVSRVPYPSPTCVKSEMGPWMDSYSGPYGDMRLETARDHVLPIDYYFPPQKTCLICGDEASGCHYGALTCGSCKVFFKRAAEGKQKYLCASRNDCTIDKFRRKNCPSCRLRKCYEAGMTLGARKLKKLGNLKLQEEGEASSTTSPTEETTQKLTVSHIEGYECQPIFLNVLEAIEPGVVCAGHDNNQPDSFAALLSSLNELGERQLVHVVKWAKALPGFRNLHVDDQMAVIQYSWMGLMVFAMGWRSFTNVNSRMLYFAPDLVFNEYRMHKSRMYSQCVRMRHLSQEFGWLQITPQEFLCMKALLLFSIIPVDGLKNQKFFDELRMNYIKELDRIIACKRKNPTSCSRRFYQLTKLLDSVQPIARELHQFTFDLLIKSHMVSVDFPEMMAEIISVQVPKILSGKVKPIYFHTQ

Assay [2] deals with Estrogen receptor (Homo sapiens) (UniProt P03372). Kind of assay: qHTS assay to identify small molecule antagonists of the estrogen receptor alpha (ER-alpha) signaling pathway using the BG1 cell line in the presence of 0.1 nM 17-beta-estradiol (AID 1259244). Note: nearly all actives have a fitted effect of over 50% in size. Note: potency is the fitted concentration of half-maximal effect. Summed up:
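Estradiol at 0.1 nM (final) stimulates the endogenous ER-alpha of VM7Luc4E2 cells carrying an ERE-driven luciferase; compounds are co-incubated 22 h at 37C and luciferase output quantified by luminescence.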
(qHTS replaces the single test concentration by a dilution series.)

Assay [3] in a line: qHTS assay to identify small molecule HDAC inhibitors (AID 1259364). Note: potency is the fitted concentration of half-maximal effect.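 Note: wild-type HCT-116 cells with endogenous class I/II HDAC activity; nearly all actives have a fitted effect of over 45% in size.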 Summed up: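 Read-out: luminescence of HDAC-Glo I/II reagent, 30 min RT, reflecting class I/II deacetylase activity in whole HCT-116 cells pre-exposed 2 h to DMSO-dissolved compounds.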
Assay [4] in a line: qHTS assay to identify small molecule HDAC inhibitors - cell viability counter screen (AID 1259365). Note: series mostly up to about 92 µM; nearly all actives have a fitted effect of over 50% in size. Summed up: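 Wild-type HCT-116 cells were seeded at 1,500 per well, incubated overnight at 37 C, then exposed to compounds in DMSO for 2hr. Viability was read by CellTiter-Glo luminescence after 30min at room temperature.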
Assay [5] in a line: qHTS assay to identify small molecule agonists of the sonic hedgehog signaling (Shh) pathway - cell viability counter screen (AID 1259366). Note: nearly all actives have a fitted effect of over 50% in size. Note: potency is the fitted concentration of half-maximal effect. Summed up:
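NIH/3T3-derived 3T3 Gli1-Luc cells (stable Gli1-responsive firefly luciferase reporter) were seeded, rested 4 hr at 37 C/5% CO2, then exposed to compounds in DMSO for 24 hr; viability was read by CellTiter-Fluor fluorescence in the same wells.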

Assay [6] can be described thus: qHTS assay to identify small molecule agonists of the sonic hedgehog signaling (Shh) pathway (AID 1259368; calls by dose curve; note: nearly all actives have a fitted effect of over 15% in size; note: potency is the fitted concentration of half-maximal effect). Summed up:
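A Gli1 transcriptional response element controlled firefly luciferase in 3T3Gli1-Luc cells. Compounds and a positive control were added 4 hr after plating, and cells were incubated a further 24 hr at 37 C before luminescence detection.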

Assay [7] is described as follows: qHTS assay to identify small molecule agonists of the androgen receptor (AR) signaling pathway in the presence of an antagonist - cell viability counter screen (AID 1259379). Note: nearly all actives have a fitted effect of over 25% in size. Note: potency is the fitted concentration of half-maximal effect. Summed up:
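Seed MDA-kb2 at 3,000 cells/well; incubate 5 hr, 37C, 0% CO2. Add nilutamide to 3.0uM final, then pin compounds at 15 concentrations. Incubate 16 hr. Add CellTiter-Fluor at 15 hr, read fluorescence after 1 hr.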

A short description of assay [8]: qHTS assay to identify small molecule agonists of the estrogen receptor beta (ER-beta) signaling pathway - cell viability counter screen (AID 1259380). Note: nearly all actives have a fitted effect of over 30% in size. Note: potency is the fitted concentration of half-maximal effect. Summed up:
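CellTiter-Glo read, 30 min RT, same wells as bla assay; cells ER-beta-UAS-bla HEK293T; 16 hr compound, 37C; medium 2% charcoal-stripped FBS.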

For assay [9], the target named is Androgen receptor (Homo sapiens) (UniProt P10275). The assay is described as follows: qHTS assay to identify small molecule agonists of the androgen receptor (AR) signaling pathway in the presence of an antagonist (AID 1259381; calls by dose curve; note: nearly all actives have a fitted effect of over 15% in size). The method, boiled down: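 Test compounds at 15 concentrations were incubated for 16hr with MDA-kb2 reporter cells in presence of 3.0uM nilutamide (final). Signal: ONE-Glo luciferase luminescence.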

The nature of assay [10]: qHTS assay to identify small molecule antagonists of the estrogen receptor beta (ER-beta) signaling pathway - cell viability counter screen (AID 1259382). Note: nearly all actives have a fitted effect of over 55% in size. Note: potency is the fitted concentration of half-maximal effect. Summed up:
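In this multiplexed counter screen, cells were seeded at 2,000 per well in medium with 2% charcoal-stripped FBS and incubated 6 hr before compound and 1nM final E2 were added. Sixteen hours later, ATP-based luminescence reported viability.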

In assay [11] the target is Estrogen receptor (Homo sapiens) (UniProt P03372). Kind of assay: qHTS assay to identify small molecule agonists of the estrogen receptor alpha (ER-alpha) signaling pathway in the presence of an antagonist (AID 1259383; calls by dose curve; note: top concentration of the series differs between compounds; nearly all actives have a fitted effect of over 15% in size). Summed up: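 Stably transfected VM7Luc4E2 reporter cells, kept 5 days in charcoal-stripped serum, received ICI-182,780 at 10.0nM final before compound addition. Following 22hr incubation at 37C and 5% CO2, luciferase signal was read by luminescence.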
Chain of Estrogen receptor (Homo sapiens) (P03372 whole entry, looked up): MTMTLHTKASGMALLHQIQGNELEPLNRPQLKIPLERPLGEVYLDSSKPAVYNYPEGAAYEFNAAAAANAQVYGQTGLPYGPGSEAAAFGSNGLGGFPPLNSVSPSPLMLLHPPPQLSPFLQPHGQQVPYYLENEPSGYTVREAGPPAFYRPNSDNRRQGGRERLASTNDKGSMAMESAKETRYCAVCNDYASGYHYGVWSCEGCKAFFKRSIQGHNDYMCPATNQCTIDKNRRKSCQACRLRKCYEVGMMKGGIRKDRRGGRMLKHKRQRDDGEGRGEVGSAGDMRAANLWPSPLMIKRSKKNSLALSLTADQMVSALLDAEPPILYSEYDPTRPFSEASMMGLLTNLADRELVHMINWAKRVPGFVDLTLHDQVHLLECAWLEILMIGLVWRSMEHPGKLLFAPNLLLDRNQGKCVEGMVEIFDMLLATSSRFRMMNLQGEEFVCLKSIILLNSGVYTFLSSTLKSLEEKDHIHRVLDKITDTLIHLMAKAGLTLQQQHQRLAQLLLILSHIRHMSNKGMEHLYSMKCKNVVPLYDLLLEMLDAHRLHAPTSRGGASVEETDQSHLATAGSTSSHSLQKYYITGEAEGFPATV

Assay [12] in a line: qHTS assay to identify small molecule agonists or antagonists of the thyroid stimulating hormone receptor (TSHR) signaling pathway - wild type cell line counter screen (AID 1259384; calls by dose curve). The method, boiled down:
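Wild-type Hek293 cells, 800/well, 18 h at 37C, then compound with Ro20-1724 for 30 min RT. cAMP by HTRF (cAMP-d2/anti-cAMP cryptate), 1 h RT, fluorescence read. 15 concentrations, triplicates.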

In assay [13] the target is Thyrotropin receptor (Homo sapiens) (UniProt P16473). The assay is described as follows: qHTS assay to identify small molecule antagonists of the thyroid stimulating hormone receptor (TSHR) signaling pathway (AID 1259385; calls by dose curve; note: nearly all actives have a fitted effect of over 20% in size). The method, boiled down:
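TSHR-HEK293 cells (800/well) plated 18 h, then compounds with Ro20-1724 and TSH at 1.5 ng/mL final, 30 min at room temperature. cAMP quantified by HTRF (cAMP-d2/anti-cAMP-cryptate, 1 h); 15 concentrations in triplicate.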

Assay [14] is described as follows: qHTS assay to identify small molecule phospholipidosis (PLD) inducers (AID 1259344; active = well fitted curve in the direction sought with a large enough effect; an effect the other way counts as inactive or inconclusive). Summed up:
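HepG2 cells, 900/well, treated with compound plus LipidTOX Red for 24 h at 37 C; amiodarone positive and DMSO negative controls. Fixed with paraformaldehyde/Hoechst, then high-content imaging scored LipidTOX pit count and integrated intensity per well and per cell.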

Assay [15] can be described thus: qHTS assay to identify small molecule antagonists of the sonic hedgehog signaling (Shh) pathway - cell viability counter screen (AID 1259367). Note: nearly all actives have a fitted effect of over 55% in size. Note: potency is the fitted concentration of half-maximal effect. The method, boiled down:
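NIH/3T3-derived Gli1-Luc reporter cells, 2,000/well, plated 4 hr before compound addition, then stimulated with conditioned medium for 24 hr at 37C. Viability measured in the same wells by CellTiter-Fluor fluorescence, reagent added at 23 hr for 1 hr.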

Assay [16] in a line: qHTS assay to identify small molecule antagonists of the sonic hedgehog signaling (Shh) pathway (AID 1259369; calls by dose curve; note: nearly all actives have a fitted effect of over 45% in size; note: potency is the fitted concentration of half-maximal effect). Summed up: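 For antagonist detection, the reporter line received test compounds together with conditioned medium, incubated 24hr at 37 C, 5% CO2, then luminescence was recorded following 30min room-temperature luciferase reagent incubation.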
The nature of assay [17]: qHTS assay to identify small molecule agonists of the estrogen receptor alpha (ER-alpha) signaling pathway in the presence of an antagonist - cell viability counter screen (AID 1259386).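 Note: cells exposed to compounds for 22 h at 37 °C before the viability read; nearly all actives have a fitted effect of over 30% in size.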 Note: potency is the fitted concentration of half-maximal effect. Summed up: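 Viability counter screen using VM7Luc4E2 (full-length ER-alpha, four ERE-luciferase). The cells were treated with compounds alongside ICI-182,780 10.0nM for 22hr, and live-cell protease fluorescence was quantified with CellTiter-Fluor.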

Assay [18] concerns the target Progesterone receptor (Homo sapiens) (UniProt P06401). Kind of assay: qHTS assay to identify small molecule agonists of the progesterone receptor (PR) signaling pathway (AID 1346784; calls by dose curve; note: nearly all actives have a fitted effect of over 30% in size). Summed up:
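PR-UAS-bla HEK 293T cells carrying a UAS-driven beta-lactamase reporter were seeded in medium with 2% charcoal-stripped FBS, preincubated 6 hr at 37C, then exposed to compounds in DMSO for 16 hr; agonism was read by LiveBLAzer B/G FRET fluorescence.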

Assay [19] deals with Estrogen receptor beta (Homo sapiens) (UniProt Q92731). The assay is described as follows: qHTS assay to identify small molecule agonists of the estrogen receptor beta (ER-beta) signaling pathway (AID 1259377; active = well fitted activation curve with a large enough effect in the signal ratio in the repeat runs, not every such curve was filed as active; the % refers to the signal ratio). The method, boiled down: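 ER-beta-UAS-bla HEK293T (GripTite) cells carrying a UAS-driven beta-lactamase reporter, in medium with 2% charcoal-stripped FBS, were exposed to compounds for 16 hr at 37C; LiveBLAzer B/G FRET substrate was then added and fluorescence read after 2 hours at room temperature.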
Chain of Estrogen receptor beta (Homo sapiens) (Q92731 whole entry, looked up): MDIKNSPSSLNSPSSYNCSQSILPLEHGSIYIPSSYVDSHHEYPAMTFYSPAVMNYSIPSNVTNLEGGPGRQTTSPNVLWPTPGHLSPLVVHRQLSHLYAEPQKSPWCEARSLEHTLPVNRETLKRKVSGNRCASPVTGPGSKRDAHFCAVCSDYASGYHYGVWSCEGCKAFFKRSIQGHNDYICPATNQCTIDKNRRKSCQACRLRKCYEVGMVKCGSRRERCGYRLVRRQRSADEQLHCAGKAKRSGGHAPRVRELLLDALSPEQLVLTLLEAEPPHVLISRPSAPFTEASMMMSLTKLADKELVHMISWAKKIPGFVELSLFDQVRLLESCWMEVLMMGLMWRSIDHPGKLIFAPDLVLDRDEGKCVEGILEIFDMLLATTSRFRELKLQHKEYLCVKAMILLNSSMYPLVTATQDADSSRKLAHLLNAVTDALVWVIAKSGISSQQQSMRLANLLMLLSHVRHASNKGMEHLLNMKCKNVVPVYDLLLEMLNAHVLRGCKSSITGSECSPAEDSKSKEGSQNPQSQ

For assay [20] the target is unchanged. Kind of assay: qHTS assay to identify small molecule antagonists of the estrogen receptor beta (ER-beta) signaling pathway (AID 1259378; active = well fitted inhibition curve with a large enough effect in the signal ratio in the repeat runs, not every such curve was filed as active; the % refers to the signal ratio; note: potency is the fitted concentration of half-maximal effect). The method, boiled down:
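ER-beta-UAS-bla HEK293T cells in 2% charcoal-stripped FBS medium treated with compound plus 1nM final 17-beta-estradiol for 16 hr at 37C. Beta-lactamase reporter read by FRET substrate fluorescence after 2 hours at room temperature.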

“And” between values parts separate entries of the source, which are not always exact repeats. Identical values can stand only once. Unmarked numbers belong to inactive results. Inconclusive results are not listed. The source made the active and inactive calls. Unless noted, calls come from the whole dose curve; as a rule, active = well fitted curve in the direction sought with a large enough effect in the repeat runs; inconclusive = weak or mixed curves; inactive = no such curve, though single readings can be large; an effect the other way counts as inactive or inconclusive.

Chain of Thyrotropin receptor (Homo sapiens) (P16473 whole entry, looked up): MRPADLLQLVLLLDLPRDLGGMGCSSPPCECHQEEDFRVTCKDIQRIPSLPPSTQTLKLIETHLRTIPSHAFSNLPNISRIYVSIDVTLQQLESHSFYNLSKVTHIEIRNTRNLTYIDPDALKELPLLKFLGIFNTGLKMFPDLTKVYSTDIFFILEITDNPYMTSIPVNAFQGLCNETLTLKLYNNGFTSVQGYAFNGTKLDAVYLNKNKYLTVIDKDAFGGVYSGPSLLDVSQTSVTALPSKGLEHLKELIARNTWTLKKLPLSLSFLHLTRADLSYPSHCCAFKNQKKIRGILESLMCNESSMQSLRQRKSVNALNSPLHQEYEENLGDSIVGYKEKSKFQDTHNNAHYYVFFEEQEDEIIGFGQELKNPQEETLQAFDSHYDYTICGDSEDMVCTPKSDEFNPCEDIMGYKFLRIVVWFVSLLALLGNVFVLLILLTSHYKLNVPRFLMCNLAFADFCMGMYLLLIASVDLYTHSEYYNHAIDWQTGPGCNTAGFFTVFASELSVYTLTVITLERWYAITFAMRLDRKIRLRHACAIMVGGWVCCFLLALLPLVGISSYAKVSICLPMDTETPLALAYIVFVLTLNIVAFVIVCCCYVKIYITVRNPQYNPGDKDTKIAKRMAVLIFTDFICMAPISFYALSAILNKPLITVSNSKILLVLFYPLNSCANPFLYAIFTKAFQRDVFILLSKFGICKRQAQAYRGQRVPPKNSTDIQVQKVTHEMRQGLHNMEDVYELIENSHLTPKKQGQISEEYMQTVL
Chain of Progesterone receptor (Homo sapiens) (P06401 whole entry, looked up): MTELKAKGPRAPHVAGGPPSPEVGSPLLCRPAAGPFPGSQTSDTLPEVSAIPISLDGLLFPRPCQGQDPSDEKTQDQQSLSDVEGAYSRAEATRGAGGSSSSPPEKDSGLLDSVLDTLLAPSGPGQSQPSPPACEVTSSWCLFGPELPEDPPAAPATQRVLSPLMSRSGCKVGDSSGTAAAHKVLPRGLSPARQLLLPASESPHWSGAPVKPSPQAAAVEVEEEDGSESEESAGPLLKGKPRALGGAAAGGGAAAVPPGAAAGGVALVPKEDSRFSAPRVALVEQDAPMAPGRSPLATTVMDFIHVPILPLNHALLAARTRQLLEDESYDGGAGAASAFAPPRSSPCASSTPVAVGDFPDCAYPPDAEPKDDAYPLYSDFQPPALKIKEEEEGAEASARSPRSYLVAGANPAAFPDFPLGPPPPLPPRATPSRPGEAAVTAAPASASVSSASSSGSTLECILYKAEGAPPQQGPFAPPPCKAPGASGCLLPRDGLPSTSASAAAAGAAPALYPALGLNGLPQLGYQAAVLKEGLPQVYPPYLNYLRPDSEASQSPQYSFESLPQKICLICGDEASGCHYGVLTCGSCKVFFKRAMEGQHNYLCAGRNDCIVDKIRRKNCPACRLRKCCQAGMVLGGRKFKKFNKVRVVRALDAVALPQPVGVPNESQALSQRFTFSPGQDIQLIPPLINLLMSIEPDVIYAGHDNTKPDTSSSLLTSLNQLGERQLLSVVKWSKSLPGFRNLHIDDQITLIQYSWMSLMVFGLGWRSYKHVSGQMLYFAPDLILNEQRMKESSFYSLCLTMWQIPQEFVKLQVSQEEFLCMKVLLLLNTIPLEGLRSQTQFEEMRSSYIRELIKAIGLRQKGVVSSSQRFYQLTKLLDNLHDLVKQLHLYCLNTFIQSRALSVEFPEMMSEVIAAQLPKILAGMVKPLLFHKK

Turning to `O=C(Nc1cccc([N+](=O)[O-])c1)c1cc2ccccc2cc1O`, the Potency in [1] was 5.45 µM (active); in [2], 5.45 µM (active); in [3], 1.54 µM (active); in assay [7], 3.86 µM (active); in assay [8], 30.6 µM (active); in [10], 0.77 µM (active). Also, the Potency result in [4], in assay [5], in assay [6], in [9], in [11] and in assay [13] was “inactive” each time. Moreover, the outcome in assay [12] was inactive.
For the compound `Fc1ccc([C@@H]2CCNC[C@H]2COc2ccc3c(c2)OCO3)cc1`, the Potency entry in assay [1], in assay [14], in assay [3], in [4], in assay [5] and in assay [15] was “inactive” in each case. In addition, the Potency entry in assay [6], in [16], in assay [9], in [11], in assay [13] and in assay [17] was “inactive” throughout. The Potency result in [18] was “inactive”. Also, the Potency in assay [8] was 33.5 µM (active); in [10] it was 26.6 µM (active). In assay [12], the call was inactive.
With `C=CC(=O)OCC(CO)(COC(=O)C=C)COC(=O)C=C`, the Potency in [1] was 5.46 µM (active) and 12.2 µM (active); in assay [2], 13.7 µM (active); in [5], 4.34 µM (active) and 10.9 µM (active); in [15], 3.87 µM (active) and 8.63 µM (active); in [16] it was 1.54 µM (active) and 3.86 µM (active); in assay [7], 19.4 µM (active) and 24.3 µM (active). Also, the Potency is 13.7 µM (active) and 19.3 µM (active) in assay [8]; 19.4 µM (active) and 19.3 µM (active) in assay [10]; 17.3 µM (active) and 27.3 µM (active) in assay [17]. Further, the Potency result in assay [3], in assay [9] and in [11] was “inactive” in each case. In [12], the compound was called inactive.
With `O=C1c2c(O)ccc(Nc3ccc(CCO)cc3)c2C(=O)c2c([N+](=O)[O-])ccc(O)c21`, the Potency was 54.5 µM (active) in assay [1]; 48.6 µM (active) in assay [15]; 43.3 µM (active) in [7]; 17.2 µM (active) in [8]; 30.6 µM (active) in assay [17]. For the same compound, the Potency entry in [2], in assay [3], in assay [6], in [19], in assay [9] and in [10] was “inactive” throughout. Also, the Potency entry in assay [11] was “inactive”.
Consider `CC(C)C(C)(C)C(C)(C)C(C)(C)S`, for which the Potency entry in [1], in assay [14], in [3], in assay [4], in assay [5] and in assay [6] was “inactive” throughout. Also, the Potency result in assay [19], in [20], in assay [7], in [8], in [9] and in assay [10] was “inactive” throughout. The Potency result in [11], in assay [17] and in [18] was “inactive” in each case. Moreover, the result in [12] was inactive.
With `C=CC(=O)OCC(CO)(COCC(COC(=O)C=C)(COC(=O)C=C)COC(=O)C=C)COC(=O)C=C`, the Potency is 2.4 µM (active) in assay [1]; 17 µM (active) in assay [2]; 1.07 µM (active) in assay [5]; 3.03 µM (active) in assay [15]; 0.957 µM (active) in assay [6]; 480 nM (active) in assay [16]. Also, the Potency in assay [20] was 4.8 µM (active); in assay [7] it was 5.38 µM (active); in assay [8], 9.57 µM (active); in assay [10], 7.6 µM (active); in [17] it was 10.7 µM (active). For the same compound, the Potency entry in [9], in assay [11] and in assay [13] was “inactive” each time. Moreover, the compound was classed as inactive in assay [12].
As to `OCc1c[nH]c2ccccc12`, the results for the Potency in assay [1] and in [16] were 17.2 µM (active) and 30600 nM (active), respectively. Also, the Potency result in [14], in assay [3], in assay [4], in assay [5], in [6] and in [9] was “inactive” each time. In addition, the Potency result in assay [10], in [11] and in assay [17] was “inactive” each time. The compound was classed as inactive in assay [12].
